# Shown is part of a subset that was picked to be rich in the strongest signals.
# B1: RfpC (Mycobacterium tuberculosum), O07747 (protein)
# chain: MHHHHHHSSGRENLYFQGHMASKSAMAAGLVTASMSLSTAVAHAGPSPNWDAVAQCESGGNWAANTGNGKYGGLQFKPATWAAFGGVGNPAAASREQQIAVANRVLAEQGLDAWPTCGAASGLPIALWSKPAQGIKGS
# B2: Mg1lysM (Mycosphaerella graminicola) (protein)
# chain: QRNPITITPQFDCGATNSQQYVARSGDTLTKIAQEIYHDVVGVCDIARANNLADPNRIDAGTPYTIPINCQTYDRNSCL
# Legend:
# Experiment in all cases: glycan array binding signal (z-score within array); higher = stronger binding
# Settings in all cases: glycan notation: IUPAC condensed, linker removed
# [1] = molecular target: Fuc(a1-2)Gal(b1-3)GlcNAc(b1-3)Gal(b1-4)Glc
# How it was run: (§1)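 Negative Z-scores can be read as non-binding. The Z-score is calculated within each array and then averaged across arrays of one protein sequence at different concentrations or buffers and across linkers. Arrays, 3228 in all, were curated from the Consortium for Functional Glycomics database and kept only where the protein sequence was available.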
# [2] = molecular target: Fuc(a1-4)GlcNAc
# How it was run: as §1
# [3] = molecular target: Gal(b1-4)GalNAc(b1-3)[Fuc(a1-2)]Gal(b1-4)GlcNAc
# How it was run: as §1
# [4] = molecular target: Gal(b1-4)Glc
# How it was run: as §1
# [5] = molecular target: Gal(b1-4)Glc6S
# How it was run: as §1
# [6] = molecular target: Gal(b1-4)GlcNAc(b1-3)Gal(b1-4)[Fuc(a1-3)]GlcNAc(b1-3)Gal(b1-4)[Fuc(a1-3)]GlcNAc
# How it was run: as §1
# [7] = molecular target: Gal(b1-4)GlcNAc(b1-6)GalNAc
# How it was run: as §1
# [8] = molecular target: Gal4S(b1-4)GlcNAc
# How it was run: as §1
# [9] = molecular target: GalNAc(b1-3)Gal(a1-4)Gal(b1-4)GlcNAc
# How it was run: as §1
# [10] = molecular target: GlcNAc(b1-3)Gal
# How it was run: as §1
# [11] = molecular target: Kdn(a2-3)Gal(b1-4)GlcNAc
# How it was run: as §1
# [12] = molecular target: Man(a1-2)Man(a1-2)Man(a1-3)Man
# How it was run: as §1
# [13] = molecular target: Man(a1-2)Man(a1-3)[Man(a1-2)Man(a1-6)]Man(a1-6)[Man(a1-2)Man(a1-2)Man(a1-3)]Man(b1-4)GlcNAc(b1-4)GlcNAc
# How it was run: as §1
# [14] = molecular target: Man(a1-6)Man
# How it was run: as §1
# [15] = molecular target: Neu5Ac(a2-3)Gal
# How it was run: as §1
# [16] = molecular target: Neu5Ac(a2-3)Gal(b1-3)GalNAc(b1-4)[Neu5Ac(a2-3)]Gal(b1-4)Glc
# How it was run: as §1
# [17] = molecular target: Neu5Ac(a2-3)Gal(b1-4)[Fuc(a1-3)]GlcNAc(b1-3)Gal(b1-4)[Fuc(a1-3)]GlcNAc(b1-3)Gal(b1-4)[Fuc(a1-3)]GlcNAc
# How it was run: as §1
# [18] = molecular target: Neu5Ac(a2-3)[Neu5Ac(a2-6)]GalNAc
# How it was run: as §1
# [19] = molecular target: Neu5Ac(a2-6)Gal(b1-4)Glc
# How it was run: as §1
# [20] = molecular target: Neu5Ac(a2-6)Gal(b1-4)GlcNAc(b1-2)Man(a1-3)[Gal(b1-4)GlcNAc(b1-2)Man(a1-6)]Man(b1-4)GlcNAc(b1-4)GlcNAc
# How it was run: as §1
# [21] = molecular target: Neu5Gc(a2-6)GalNAc
# How it was run: as §1
# [22] = molecular target: Neu5Gc(b2-6)Gal(b1-4)GlcNAc
# How it was run: as §1
# [23] = molecular target: Fuc(a1-2)Gal(b1-3)[Fuc(a1-4)]GlcNAc(b1-3)[Gal(b1-4)GlcNAc(b1-6)]Gal(b1-4)Glc
# How it was run: as §1
# [24] = molecular target: Fuc(a1-2)Gal(b1-4)Glc
# How it was run: as §1
# [25] = molecular target: Fuc(a1-2)Gal(b1-4)GlcNAc(b1-3)Gal(b1-4)GlcNAc(b1-2)Man(a1-3)[Fuc(a1-2)Gal(b1-4)GlcNAc(b1-3)Gal(b1-4)GlcNAc(b1-2)Man(a1-6)]Man(b1-4)GlcNAc(b1-4)GlcNAc
# How it was run: as §1
# [26] = molecular target: Fuc(a1-2)Gal(b1-4)[Fuc(a1-3)]GlcNAc(b1-2)Man(a1-3)[Fuc(a1-2)Gal(b1-4)[Fuc(a1-3)]GlcNAc(b1-2)Man(a1-6)]Man(b1-4)GlcNAc(b1-4)[Fuc(a1-6)]GlcNAc
# How it was run: as §1
# [27] = molecular target: Fuc(a1-2)Gal3S(b1-4)GlcNAc
# How it was run: as §1
# [28] = molecular target: Fuc(a1-2)[GalNAc(a1-3)]Gal(b1-4)GlcNAc(b1-2)Man(a1-3)[Fuc(a1-2)[GalNAc(a1-3)]Gal(b1-4)GlcNAc(b1-2)Man(a1-6)]Man(b1-4)GlcNAc(b1-4)[Fuc(a1-6)]GlcNAc
# How it was run: as §1
# [29] = molecular target: Fuc(a1-3)[Gal3S(b1-4)]GlcNAc
# How it was run: as §1
# [30] = molecular target: Gal(a1-3)Gal
# How it was run: as §1
# [31] = molecular target: Gal(a1-3)Gal(b1-3)[Fuc(a1-4)]GlcNAc(b1-2)Man(a1-3)[Gal(a1-3)Gal(b1-3)[Fuc(a1-4)]GlcNAc(b1-2)Man(a1-6)]Man(b1-4)GlcNAc(b1-4)GlcNAc
# How it was run: as §1
# [32] = molecular target: Gal(a1-4)Gal(b1-4)GlcNAc(b1-2)Man(a1-3)[Gal(a1-4)Gal(b1-4)GlcNAc(b1-2)Man(a1-6)]Man(b1-4)GlcNAc(b1-4)GlcNAc
# How it was run: as §1
# [33] = molecular target: Gal(a1-6)Glc
# How it was run: as §1
# [34] = molecular target: Gal(b1-3)Gal
# How it was run: as §1
# [35] = molecular target: Gal(b1-3)GlcNAc(b1-2)Man(a1-3)[GlcNAc(b1-4)][Gal(b1-3)GlcNAc(b1-2)Man(a1-6)]Man(b1-4)GlcNAc(b1-4)GlcNAc
# How it was run: as §1
# [36] = molecular target: Gal(b1-3)GlcNAc(b1-3)Gal(b1-4)GlcNAc(b1-2)[Gal(b1-3)GlcNAc(b1-3)Gal(b1-4)GlcNAc(b1-6)]Man(a1-6)[Gal(b1-3)GlcNAc(b1-3)Gal(b1-4)GlcNAc(b1-2)Man(a1-3)]Man(b1-4)GlcNAc(b1-4)[Fuc(a1-6)]GlcNAc
# How it was run: as §1
# [37] = molecular target: Gal(b1-3)GlcNAc(b1-6)[Gal(b1-3)]GalNAc
# How it was run: as §1
# [38] = molecular target: Gal(b1-4)GlcNAc(b1-2)Man(a1-6)Man(b1-4)GlcNAc(b1-4)GlcNAc
# How it was run: as §1
# [39] = molecular target: Gal6S(b1-4)GlcNAc
# How it was run: as §1
# [40] = molecular target: GalNAc(a1-3)GalNAc
# How it was run: as §1
# [41] = molecular target: GalNAc3S(b1-4)[Fuc(a1-3)]GlcNAc
# How it was run: as §1
# [42] = molecular target: Glc(a1-4)Glc(a1-4)Glc(a1-4)Glc
# How it was run: as §1
# [43] = molecular target: GlcA(b1-6)Gal
# How it was run: as §1
# [44] = molecular target: GlcNAc(a1-4)Gal(b1-4)GlcNAc(b1-3)Gal(b1-4)Glc
# How it was run: as §1
# [45] = molecular target: GlcNAc(b1-2)Man(a1-3)[GlcNAc(b1-2)Man(a1-6)]Man(b1-4)GlcNAc(b1-4)GlcNAc
# How it was run: as §1
# [46] = molecular target: GlcNAc(b1-2)[GlcNAc(b1-4)]Man(a1-3)[GlcNAc(b1-4)][GlcNAc(b1-2)[GlcNAc(b1-6)]Man(a1-6)]Man(b1-4)GlcNAc(b1-4)[Fuc(a1-6)]GlcNAc
# How it was run: as §1
# [47] = molecular target: GlcNAc(b1-3)Gal(b1-4)GlcNAc(b1-2)[GlcNAc(b1-3)Gal(b1-4)GlcNAc(b1-6)]Man(a1-6)[GlcNAc(b1-3)Gal(b1-4)GlcNAc(b1-2)Man(a1-3)]Man(b1-4)GlcNAc(b1-4)GlcNAc
# How it was run: as §1
# [48] = molecular target: GlcNAc(b1-3)Gal(b1-4)GlcNAc(b1-3)Gal(b1-4)GlcNAc(b1-3)Gal(b1-4)GlcNAc(b1-2)Man(a1-3)[GlcNAc(b1-3)Gal(b1-4)GlcNAc(b1-3)Gal(b1-4)GlcNAc(b1-3)Gal(b1-4)GlcNAc(b1-2)Man(a1-6)]Man(b1-4)GlcNAc(b1-4)[Fuc(a1-6)]GlcNAc
# How it was run: as §1
# [49] = molecular target: GlcNAc(b1-3)Man
# How it was run: as §1
# [50] = molecular target: GlcNAc(b1-4)GlcNAc(b1-4)GlcNAc
# How it was run: as §1
binder,measurement,setting,value
B1,glycan array binding signal (z-score),[1],0.546
same,glycan array binding signal (z-score),[2],-1.09
same,glycan array binding signal (z-score),[3],3.48
same,glycan array binding signal (z-score),[4],-0.11
same,glycan array binding signal (z-score),[5],4.01
same,glycan array binding signal (z-score),[6],-0.25
same,glycan array binding signal (z-score),[7],-0.822
same,glycan array binding signal (z-score),[8],0.815
same,glycan array binding signal (z-score),[9],3.74
same,glycan array binding signal (z-score),[10],-0.187
same,glycan array binding signal (z-score),[11],-0.421
same,glycan array binding signal (z-score),[12],2.92
same,glycan array binding signal (z-score),[13],-0.745
same,glycan array binding signal (z-score),[14],-0.622
same,glycan array binding signal (z-score),[15],0.641
same,glycan array binding signal (z-score),[16],-0.923
same,glycan array binding signal (z-score),[17],-0.798
same,glycan array binding signal (z-score),[18],0.475
same,glycan array binding signal (z-score),[19],0.057
same,glycan array binding signal (z-score),[20],-0.731
same,glycan array binding signal (z-score),[21],1.8
same,glycan array binding signal (z-score),[22],3.14
B2,glycan array binding signal (z-score),[1],-0.073
same,glycan array binding signal (z-score),[23],-0.074
same,glycan array binding signal (z-score),[24],-0.06
same,glycan array binding signal (z-score),[25],-0.081
same,glycan array binding signal (z-score),[26],0.076
same,glycan array binding signal (z-score),[27],-0.038
same,glycan array binding signal (z-score),[28],-0.079
same,glycan array binding signal (z-score),[29],-0.075
same,glycan array binding signal (z-score),[2],-0.078
same,glycan array binding signal (z-score),[30],-0.086
same,glycan array binding signal (z-score),[31],-0.048
same,glycan array binding signal (z-score),[32],-0.061
same,glycan array binding signal (z-score),[33],-0.075
same,glycan array binding signal (z-score),[34],-0.061
same,glycan array binding signal (z-score),[35],0.125
same,glycan array binding signal (z-score),[36],0.02
same,glycan array binding signal (z-score),[37],-0.054
same,glycan array binding signal (z-score),[38],-0.083
same,glycan array binding signal (z-score),[39],-0.051
same,glycan array binding signal (z-score),[40],0.308
same,glycan array binding signal (z-score),[41],0.01
same,glycan array binding signal (z-score),[42],-0.073
same,glycan array binding signal (z-score),[43],-0.062
same,glycan array binding signal (z-score),[44],-0.084
same,glycan array binding signal (z-score),[45],-0.057
same,glycan array binding signal (z-score),[46],-0.071
same,glycan array binding signal (z-score),[47],-0.06
same,glycan array binding signal (z-score),[48],-0.081
same,glycan array binding signal (z-score),[49],-0.057
same,glycan array binding signal (z-score),[50],16.5
